Compound activity (PubChem BioAssay)
Sampled rows, rich in hits. Any-hit rate of the full collection: about 3%.
PLK1 PBD block: inhibitors of human PLK1 polo-box domain binding; 2.8% of 360,000 active; P53350; Potency, µM, without a hit: max response, negative = inhibition, hits mostly inhibitors; Plk1 PBD binding of FITC phosphopeptide, fluorescence polarization; AID 720504; also: series mostly up to about 57 µM; % is scaled to controls: 0 for no effect and ±100 for the full control effect; nearly all actives have a fitted effect of over 65% in size
Target sequence (P53350 whole entry, looked up, the tested form may be a part): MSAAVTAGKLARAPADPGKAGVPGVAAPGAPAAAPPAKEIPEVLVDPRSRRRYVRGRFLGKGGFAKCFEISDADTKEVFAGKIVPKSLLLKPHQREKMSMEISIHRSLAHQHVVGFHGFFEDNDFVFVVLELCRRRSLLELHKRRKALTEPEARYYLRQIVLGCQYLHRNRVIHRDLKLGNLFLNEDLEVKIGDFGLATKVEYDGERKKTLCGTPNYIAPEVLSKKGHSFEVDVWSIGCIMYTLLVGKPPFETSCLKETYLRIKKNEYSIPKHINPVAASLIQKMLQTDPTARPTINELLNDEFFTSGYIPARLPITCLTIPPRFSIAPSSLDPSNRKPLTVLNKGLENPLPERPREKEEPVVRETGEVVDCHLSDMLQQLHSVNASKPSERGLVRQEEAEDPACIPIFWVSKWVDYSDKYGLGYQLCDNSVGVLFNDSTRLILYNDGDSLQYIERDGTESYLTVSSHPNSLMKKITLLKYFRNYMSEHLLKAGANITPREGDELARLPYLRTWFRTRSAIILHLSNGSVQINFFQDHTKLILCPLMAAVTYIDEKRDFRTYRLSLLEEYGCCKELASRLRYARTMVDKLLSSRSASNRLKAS
GCN5L2 inh: blocks human GCN5L2 histone acetyltransferase; Q92830; 0.21% of 390,000 active; GCN5L2 HAT assay, ThioGlo1 CoA-SH fluorescence; Potency, µM (doses to about 58.9 µM), inactives show top-dose activity change, negative = inhibition, usual class: inhibitors; also: % is scaled to controls: 0 for no effect and ±100 for the full control effect
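Free CoA generated was detected with ThioGlo1 (50uM) fluorescence at Ex340nm/Em540nm, read immediately and after 20 min at room temperature. Enzyme, 20 nM in HEPES pH 7.5 buffer, saw compounds 15 min before adding 75uM H3(1-25) peptide and 70uM acetyl-CoA.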
USP1 inh: inhibitors of human USP1/UAF1 deubiquitinase; Potency, µM (top dose mostly 57.1 µM), without a hit: at the highest dose activity change, negative = inhibition, hits mostly inhibitors; 0.23% of 390,000 active; recombinant USP1/UAF1, Ub-Rhodamine cleavage fluorescence; also: % is scaled to controls: 0 for no effect and ±100 for the full control effect; nearly all actives have a fitted effect of over 60% in size
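In this screen, compounds sit with the deubiquitinase complex (1nM) for 15 min at room temperature before Ub-Rho is added at 150nM final. Fluorescence rise is then followed for 6 reads every 60 seconds.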
VDR inhibitor: vitamin D3 receptor (human) inhibition. P11473. VDR-SRC2-3 peptide fluorescence polarization, 2 h. Potency, µM, for the others: max response, negative = inhibition, actives largely listed as inhibitors. 0.93% of 400,000 active; also: % is scaled to controls: 0 for no effect and ±100 for the full control effect
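VDR–SRC2-3 interaction, FP format. Cmpds 23 nl via pintool, brief spin, 2 h ambient incubation.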
PTAP TSG101 blk: blocks PTAP/TSG101 interaction to inhibit HIV-1 budding | Q99816 | Fluorescence polarization, FITC-PTAP peptide / Tsg101 binding | Potency, µM (top dose mostly 115 µM), without a hit: at the top dose activity change, negative = inhibition, most hits filed as inhibitors | 340,000 tested, under 10 active | AID 493005; active = well fitted inhibition curve with a large enough effect in the main read-out, with a control signal flat, not every such curve was filed as active; inconclusive = small, poorly fitted or top-dose-only effect, or effect the other way, or a change in a side signal; inactive = no such curve, though single readings can be large or run the other way; also: % of control where 0% means no effect
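Tsg101 binding domain (10 uM final) was mixed with compound and a FITC-labeled PTAP peptide (50 nM final) in HEPES pH 7.5 buffer with NaCl, Tween 20, EDTA and TCEP; fluorescence polarization was read after 20 min at r.t.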
An asterisk follows results filed as active. Unless noted, calls follow the shape of the dose curve; as a rule, active = well fitted curve in the direction sought with a large enough effect; inconclusive = small, poorly fitted or top-dose-only effect, or another doubt; inactive = no such curve, though single readings can be large; an effect the other way counts as inactive or inconclusive. Potency is read from the fitted curve at half-maximal effect.

For Cc1oc2ccc(OS(C)(=O)=O)cc2c1C(=O)OC(C)C the results were PLK1 PBD block 19µM*, GCN5L2 inh -5%, USP1 inh -17%, VDR inhibitor inconclusive and PTAP TSG101 blk -6%.
`COc1cccc(-c2ccc3c(N)c(C(=O)Nc4ccc(C)c(F)c4)sc3n2)c1` gave GCN5L2 inh 25µM*, USP1 inh -2% and VDR inhibitor -2%.
Screening Cc1ccc(C)c(N2CCN(C(=O)CCn3c(=O)[nH]c4ccccc4c3=O)CC2)c1 returned GCN5L2 inh -13%, USP1 inh -9% and VDR inhibitor -4%.
COc1cccc(C2C(C(C)=O)=C(O)C(=O)N2Cc2ccco2)c1 (stereo unspecified) was read as PLK1 PBD block 24µM*, GCN5L2 inh 60%, USP1 inh -19%, VDR inhibitor 3% and PTAP TSG101 blk -7%.
For CC(C)Oc1ccc(CNCC2(O)CCOC(C)(C)C2)cc1 (stereo unspecified) the results were PLK1 PBD block 30µM*, GCN5L2 inh 2%, USP1 inh -8%, VDR inhibitor -26% and PTAP TSG101 blk -3%.
For CCCc1ccc(C(O)c2ncc(-c3ccccc3)[nH]2)cc1 (stereo unspecified) the results were PLK1 PBD block -2%.
COc1ccc(N2CCN(C(=O)CCc3nnc4ccc(N5CCC(C)CC5)nn34)CC2)cc1 was read as PLK1 PBD block 0%, GCN5L2 inh -14%, USP1 inh -20%, VDR inhibitor -1% and PTAP TSG101 blk 4%.
Cc1ccc2occ(CC(=O)N(Cc3ccccc3Cl)C3CCS(=O)(=O)C3)c2c1 (stereo unspecified) was read as GCN5L2 inh 1%, USP1 inh inconclusive and VDR inhibitor 10%.
Screening O=C1COc2cc(S(=O)(=O)CCC(=O)N3CCN(c4ccccc4)CC3)c(Cl)cc2N1 returned GCN5L2 inh -1%, USP1 inh -8% and VDR inhibitor -1%.
`O=S(=O)(c1ccc2c(c1)OCCO2)N1CCN(c2nc(-c3cccs3)nc3ccccc23)CC1` gave VDR inhibitor -8%.
`O=C(COc1ncnc2ccccc12)NCc1ccc2c(c1)OCO2` gave PLK1 PBD block -2%, GCN5L2 inh -9%, USP1 inh 0%, VDR inhibitor 19% and PTAP TSG101 blk 3%.
Screening CC(=O)c1sc(N/N=C2\CC3CC2C(C)C3(C)C)nc1C (stereo unspecified) returned PLK1 PBD block -25%, GCN5L2 inh -7%, USP1 inh -5%, VDR inhibitor 22% and PTAP TSG101 blk 0%.
CCCC(=O)NCCc1nc2ccccc2n1Cc1c(F)cccc1Cl was read as GCN5L2 inh -6%, USP1 inh -21% and VDR inhibitor -23%.
Screening CC(=O)Nc1ccc(SC(Sc2ccc(NC(C)=O)cc2)c2ccccc2)cc1 returned PLK1 PBD block 17µM*, USP1 inh -3%, VDR inhibitor -17% and PTAP TSG101 blk -1%.
Screening CCCCCn1c(=O)c2ccccc2n2c(=S)[nH]nc12 returned PLK1 PBD block 19µM*, GCN5L2 inh 2%, USP1 inh -21%, VDR inhibitor inconclusive and PTAP TSG101 blk -1%.
For c1ccc(-c2ccc3c(c2)c2c4n3CCN=C4CCC2)cc1 the results were PLK1 PBD block 30µM*, GCN5L2 inh -17%, USP1 inh -5%, VDR inhibitor 14% and PTAP TSG101 blk -4%.
`CC(=O)Nc1ccccc1NC(=O)C/C(C)=N/NC(=O)c1ccccn1` gave PLK1 PBD block 27µM*, GCN5L2 inh 2%, USP1 inh -19%, VDR inhibitor -24% and PTAP TSG101 blk -5%.
Screening Cc1ccccc1N1CCN(C(=O)c2cc(-c3ccccc3)nc3c2cnn3C(C)C)CC1 returned PLK1 PBD block -3% and USP1 inh -23%.
`Cn1ncc(=S)[nH]c1=S` gave PLK1 PBD block -22%, USP1 inh -17%, VDR inhibitor 6% and PTAP TSG101 blk -4%.
O=C1/C(=C/c2ccccc2[N+](=O)[O-])COc2ccccc21 was read as PLK1 PBD block inconclusive, GCN5L2 inh -5%, USP1 inh -7%, VDR inhibitor 22µM* and PTAP TSG101 blk -2%.
`Fc1ccccc1/C=C1\CCCC2=C1NC(=S)NC2c1ccccc1F` (stereo unspecified) gave PLK1 PBD block 19µM*, GCN5L2 inh -19%, USP1 inh -5%, VDR inhibitor -7% and PTAP TSG101 blk -3%.
C=C1CC(Cn2cc(Br)c(=O)[nH]c2=O)(c2ccc(-c3ccccc3)cc2)OC1=O (stereo unspecified) was read as PLK1 PBD block 24µM*, USP1 inh -4%, VDR inhibitor inconclusive and PTAP TSG101 blk -1%.
`Cc1ccc(C(C)C)c(OCc2ccc(C(=O)N/N=C/c3ccc(O)cc3O)cc2)c1` gave PLK1 PBD block -3%, GCN5L2 inh -11%, USP1 inh -30%, VDR inhibitor -7% and PTAP TSG101 blk -1%.
For CCOc1ccc(C(=O)Nc2cccc(NC(=O)c3ccco3)c2)cc1Cl the results were GCN5L2 inh 0%, USP1 inh -11% and VDR inhibitor -19%.
Screening CCn1c(N)c(C(=O)NCC2CCCO2)sc1=S (stereo unspecified) returned PLK1 PBD block 4.7µM*, GCN5L2 inh -29%, USP1 inh -22%, VDR inhibitor 35µM* and PTAP TSG101 blk -7%.
`Cc1nc(C)c(-c2csc(Nc3ccc(O)cc3C)n2)s1` gave PLK1 PBD block 27µM*, GCN5L2 inh -15%, USP1 inh -12%, VDR inhibitor -22% and PTAP TSG101 blk 1%.
Screening COc1ccc2ccc3c(c2c1)N=C[C@]1(O3)N(C)c2ccccc2C1(C)C returned PLK1 PBD block 3µM*, GCN5L2 inh inconclusive, USP1 inh inconclusive, VDR inhibitor -12% and PTAP TSG101 blk 2%.
`S=c1[nH]nc(-c2ccncc2)n1/N=C/C(Cl)=C\c1ccccc1` gave PLK1 PBD block 6.7µM*, GCN5L2 inh 18%, USP1 inh -17%, VDR inhibitor -22% and PTAP TSG101 blk -2%.
Cc1nn(-c2ccccc2)c(OC(=O)C(C)C)c1Sc1ccc(Cl)cc1 was read as GCN5L2 inh 3%, USP1 inh 0% and VDR inhibitor 89µM*.
CCc1ccc([C@@H]2CC=C(C(=O)O)[C@H](c3ccccc3)N2S(=O)(=O)c2ccc(C)cc2)cc1 was read as PLK1 PBD block inconclusive, GCN5L2 inh -7%, USP1 inh -13%, VDR inhibitor 0% and PTAP TSG101 blk -8%.
